# Assay results reported in ChEMBL document CHEMBL2218924, “A broad activity screen in support of a chemogenomic map for kinase signalling research and drug discovery” (Biochem J, 2013).
# How the values were obtained:
# [1] = target: T1, Ephrin type-A receptor 3 (Homo sapiens) (UniProt P29320); settings: at 10 µM
# T1 sequence (whole entry): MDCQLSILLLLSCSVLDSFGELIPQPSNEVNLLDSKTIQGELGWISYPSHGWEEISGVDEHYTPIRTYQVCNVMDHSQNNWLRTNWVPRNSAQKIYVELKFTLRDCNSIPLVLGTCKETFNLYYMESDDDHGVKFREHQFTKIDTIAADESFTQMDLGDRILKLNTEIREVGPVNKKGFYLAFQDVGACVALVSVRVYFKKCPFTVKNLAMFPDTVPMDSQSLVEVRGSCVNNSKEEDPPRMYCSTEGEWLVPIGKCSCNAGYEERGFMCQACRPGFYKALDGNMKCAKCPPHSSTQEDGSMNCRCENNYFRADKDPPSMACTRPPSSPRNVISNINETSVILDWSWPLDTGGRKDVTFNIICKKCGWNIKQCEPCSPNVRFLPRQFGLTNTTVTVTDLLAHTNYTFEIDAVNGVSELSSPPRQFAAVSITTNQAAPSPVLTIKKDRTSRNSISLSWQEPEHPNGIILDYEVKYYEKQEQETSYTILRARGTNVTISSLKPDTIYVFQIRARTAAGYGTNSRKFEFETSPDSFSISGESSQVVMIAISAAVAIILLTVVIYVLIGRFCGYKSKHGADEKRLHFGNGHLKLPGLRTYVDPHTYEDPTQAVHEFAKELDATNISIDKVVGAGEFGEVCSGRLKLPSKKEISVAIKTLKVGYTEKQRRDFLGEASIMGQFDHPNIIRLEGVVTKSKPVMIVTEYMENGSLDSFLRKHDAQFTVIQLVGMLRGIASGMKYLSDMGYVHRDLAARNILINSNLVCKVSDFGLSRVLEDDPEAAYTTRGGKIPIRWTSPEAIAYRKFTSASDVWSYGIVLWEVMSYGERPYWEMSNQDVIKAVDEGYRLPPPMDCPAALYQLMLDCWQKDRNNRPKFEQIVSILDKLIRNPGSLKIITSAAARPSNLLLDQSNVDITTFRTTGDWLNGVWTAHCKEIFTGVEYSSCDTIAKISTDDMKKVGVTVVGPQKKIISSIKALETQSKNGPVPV
# [2] = target: Ephrin type-A receptor 4 (Homo sapiens) (UniProt P54764); settings: at 10 µM
# [3] = target: Ephrin type-A receptor 5 (Homo sapiens) (UniProt P54756); settings: at 1 µM
# Sequence of Ephrin type-A receptor 5 (Homo sapiens) (P54756 whole entry): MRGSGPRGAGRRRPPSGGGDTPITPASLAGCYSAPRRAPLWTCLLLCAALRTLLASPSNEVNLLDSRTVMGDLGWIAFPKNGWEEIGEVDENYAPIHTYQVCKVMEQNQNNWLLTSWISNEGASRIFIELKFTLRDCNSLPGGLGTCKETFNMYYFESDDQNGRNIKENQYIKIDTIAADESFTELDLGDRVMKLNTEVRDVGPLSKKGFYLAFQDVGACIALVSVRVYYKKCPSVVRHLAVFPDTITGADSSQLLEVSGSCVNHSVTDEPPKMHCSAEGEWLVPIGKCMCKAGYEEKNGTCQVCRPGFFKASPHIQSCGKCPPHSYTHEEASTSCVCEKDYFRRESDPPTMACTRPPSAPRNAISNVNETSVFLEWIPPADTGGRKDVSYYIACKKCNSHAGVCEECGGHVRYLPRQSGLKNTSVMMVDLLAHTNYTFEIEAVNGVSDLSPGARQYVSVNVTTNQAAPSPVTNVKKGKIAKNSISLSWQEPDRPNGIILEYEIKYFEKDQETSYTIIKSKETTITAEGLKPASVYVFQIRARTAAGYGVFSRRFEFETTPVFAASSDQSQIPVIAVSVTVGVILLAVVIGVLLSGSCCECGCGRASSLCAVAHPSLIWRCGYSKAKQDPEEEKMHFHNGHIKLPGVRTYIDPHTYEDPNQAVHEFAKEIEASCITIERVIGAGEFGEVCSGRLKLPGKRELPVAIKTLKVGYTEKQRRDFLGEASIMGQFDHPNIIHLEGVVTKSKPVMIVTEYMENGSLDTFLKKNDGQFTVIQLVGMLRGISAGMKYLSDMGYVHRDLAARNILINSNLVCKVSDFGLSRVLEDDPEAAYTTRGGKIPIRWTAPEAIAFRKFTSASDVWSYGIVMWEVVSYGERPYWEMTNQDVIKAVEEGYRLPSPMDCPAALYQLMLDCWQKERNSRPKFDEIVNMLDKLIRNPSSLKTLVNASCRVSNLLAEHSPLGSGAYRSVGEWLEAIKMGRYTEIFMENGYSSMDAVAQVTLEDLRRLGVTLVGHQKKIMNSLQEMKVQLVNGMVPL
# [4] = target: Ephrin type-A receptor 5 (Homo sapiens) (UniProt P54756); settings: at 10 µM
# [5] = target: Ephrin type-A receptor 7 (Homo sapiens) (UniProt Q15375); settings: at 1 µM
# Sequence of Ephrin type-A receptor 7 (Homo sapiens) (Q15375 28-998 limits assumed): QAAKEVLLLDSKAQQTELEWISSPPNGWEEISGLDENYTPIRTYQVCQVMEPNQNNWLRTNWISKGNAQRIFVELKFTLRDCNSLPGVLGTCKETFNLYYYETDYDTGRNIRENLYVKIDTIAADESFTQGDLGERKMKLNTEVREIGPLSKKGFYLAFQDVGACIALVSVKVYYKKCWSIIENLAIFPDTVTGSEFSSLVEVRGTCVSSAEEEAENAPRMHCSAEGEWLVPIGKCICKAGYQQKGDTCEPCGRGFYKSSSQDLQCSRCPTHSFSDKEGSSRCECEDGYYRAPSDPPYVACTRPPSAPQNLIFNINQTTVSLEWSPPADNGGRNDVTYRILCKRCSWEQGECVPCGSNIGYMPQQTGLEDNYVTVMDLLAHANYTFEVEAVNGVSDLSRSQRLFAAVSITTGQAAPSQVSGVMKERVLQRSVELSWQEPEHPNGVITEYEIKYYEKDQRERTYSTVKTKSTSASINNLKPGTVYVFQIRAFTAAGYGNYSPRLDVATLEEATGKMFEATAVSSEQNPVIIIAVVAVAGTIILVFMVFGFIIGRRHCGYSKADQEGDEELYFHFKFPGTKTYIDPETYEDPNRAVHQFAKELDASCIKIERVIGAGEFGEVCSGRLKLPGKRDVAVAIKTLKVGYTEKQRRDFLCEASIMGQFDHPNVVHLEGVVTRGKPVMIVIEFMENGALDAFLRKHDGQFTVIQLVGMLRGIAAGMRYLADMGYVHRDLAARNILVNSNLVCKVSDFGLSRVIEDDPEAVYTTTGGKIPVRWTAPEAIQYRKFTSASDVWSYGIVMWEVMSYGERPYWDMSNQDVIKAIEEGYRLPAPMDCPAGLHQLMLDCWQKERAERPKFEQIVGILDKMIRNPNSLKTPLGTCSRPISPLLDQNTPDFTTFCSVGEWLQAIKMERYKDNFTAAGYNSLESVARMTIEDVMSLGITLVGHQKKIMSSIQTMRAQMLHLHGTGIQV
# [6] = target: Ephrin type-A receptor 7 (Homo sapiens) (UniProt Q15375); settings: at 10 µM
# [7] = target: T2, Ephrin type-A receptor 8 (Homo sapiens) (UniProt P29322); settings: at 1 µM
# T2 sequence (whole entry): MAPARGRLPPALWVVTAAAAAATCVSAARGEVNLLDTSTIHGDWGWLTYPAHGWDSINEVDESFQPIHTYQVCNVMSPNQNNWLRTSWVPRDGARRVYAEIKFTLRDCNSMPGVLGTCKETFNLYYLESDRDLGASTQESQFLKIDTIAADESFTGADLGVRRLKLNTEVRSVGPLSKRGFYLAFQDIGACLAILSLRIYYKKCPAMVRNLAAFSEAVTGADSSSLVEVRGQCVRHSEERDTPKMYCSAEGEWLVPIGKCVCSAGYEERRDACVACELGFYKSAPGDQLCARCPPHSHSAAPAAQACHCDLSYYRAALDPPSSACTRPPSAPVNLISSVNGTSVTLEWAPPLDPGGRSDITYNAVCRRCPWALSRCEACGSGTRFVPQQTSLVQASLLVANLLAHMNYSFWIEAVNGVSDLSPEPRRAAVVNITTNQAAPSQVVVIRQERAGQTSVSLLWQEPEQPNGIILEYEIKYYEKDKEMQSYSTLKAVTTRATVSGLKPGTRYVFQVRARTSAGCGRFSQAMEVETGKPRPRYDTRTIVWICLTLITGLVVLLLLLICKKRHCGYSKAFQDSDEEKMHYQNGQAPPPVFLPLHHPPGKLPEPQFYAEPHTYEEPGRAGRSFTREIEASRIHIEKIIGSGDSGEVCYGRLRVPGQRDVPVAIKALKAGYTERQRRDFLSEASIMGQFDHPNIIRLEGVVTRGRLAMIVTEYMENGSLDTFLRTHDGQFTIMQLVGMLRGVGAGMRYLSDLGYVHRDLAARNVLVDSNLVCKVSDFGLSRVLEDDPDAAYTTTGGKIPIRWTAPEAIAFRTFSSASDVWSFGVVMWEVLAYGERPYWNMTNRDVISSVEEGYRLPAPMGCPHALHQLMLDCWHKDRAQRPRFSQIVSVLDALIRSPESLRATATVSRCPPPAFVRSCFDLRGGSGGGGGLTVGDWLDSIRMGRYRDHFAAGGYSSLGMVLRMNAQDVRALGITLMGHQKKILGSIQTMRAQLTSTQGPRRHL
# [8] = target: T2, Ephrin type-A receptor 8 (Homo sapiens); settings: at 10 µM
# [9] = target: T3, Ephrin type-B receptor 1 (Homo sapiens) (UniProt P54762); settings: at 1 µM
# T3 sequence (whole entry): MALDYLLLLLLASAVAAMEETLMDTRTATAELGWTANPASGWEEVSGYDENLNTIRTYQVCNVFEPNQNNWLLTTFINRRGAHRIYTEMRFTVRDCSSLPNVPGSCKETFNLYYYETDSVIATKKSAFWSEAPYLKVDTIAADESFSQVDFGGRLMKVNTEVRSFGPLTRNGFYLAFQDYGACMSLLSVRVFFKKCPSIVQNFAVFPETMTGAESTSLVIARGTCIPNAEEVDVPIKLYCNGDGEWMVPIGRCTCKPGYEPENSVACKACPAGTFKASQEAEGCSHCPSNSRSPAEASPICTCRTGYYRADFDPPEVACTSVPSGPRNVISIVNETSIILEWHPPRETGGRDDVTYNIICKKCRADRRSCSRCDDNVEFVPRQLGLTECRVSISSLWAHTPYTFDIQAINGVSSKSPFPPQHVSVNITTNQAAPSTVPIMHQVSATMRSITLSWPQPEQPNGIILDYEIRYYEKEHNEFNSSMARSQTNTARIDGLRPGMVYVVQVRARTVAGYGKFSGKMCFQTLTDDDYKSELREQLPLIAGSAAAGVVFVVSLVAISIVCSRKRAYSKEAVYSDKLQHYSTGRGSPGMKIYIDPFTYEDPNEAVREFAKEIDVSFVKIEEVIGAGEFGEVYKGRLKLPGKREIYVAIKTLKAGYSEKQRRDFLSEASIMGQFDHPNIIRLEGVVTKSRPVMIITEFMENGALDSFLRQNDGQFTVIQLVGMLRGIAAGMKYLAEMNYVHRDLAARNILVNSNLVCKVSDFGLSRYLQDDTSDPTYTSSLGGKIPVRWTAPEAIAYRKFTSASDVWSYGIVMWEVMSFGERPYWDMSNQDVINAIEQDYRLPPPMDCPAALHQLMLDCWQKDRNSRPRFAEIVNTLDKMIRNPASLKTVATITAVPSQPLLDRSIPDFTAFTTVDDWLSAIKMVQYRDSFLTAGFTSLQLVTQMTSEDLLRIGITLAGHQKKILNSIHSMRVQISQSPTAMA
# [10] = target: T3, Ephrin type-B receptor 1 (Homo sapiens); settings: at 10 µM
# [11] = target: T4, Ephrin type-B receptor 4 (Homo sapiens) (UniProt P54760); settings: at 1 µM
# T4 sequence (whole entry): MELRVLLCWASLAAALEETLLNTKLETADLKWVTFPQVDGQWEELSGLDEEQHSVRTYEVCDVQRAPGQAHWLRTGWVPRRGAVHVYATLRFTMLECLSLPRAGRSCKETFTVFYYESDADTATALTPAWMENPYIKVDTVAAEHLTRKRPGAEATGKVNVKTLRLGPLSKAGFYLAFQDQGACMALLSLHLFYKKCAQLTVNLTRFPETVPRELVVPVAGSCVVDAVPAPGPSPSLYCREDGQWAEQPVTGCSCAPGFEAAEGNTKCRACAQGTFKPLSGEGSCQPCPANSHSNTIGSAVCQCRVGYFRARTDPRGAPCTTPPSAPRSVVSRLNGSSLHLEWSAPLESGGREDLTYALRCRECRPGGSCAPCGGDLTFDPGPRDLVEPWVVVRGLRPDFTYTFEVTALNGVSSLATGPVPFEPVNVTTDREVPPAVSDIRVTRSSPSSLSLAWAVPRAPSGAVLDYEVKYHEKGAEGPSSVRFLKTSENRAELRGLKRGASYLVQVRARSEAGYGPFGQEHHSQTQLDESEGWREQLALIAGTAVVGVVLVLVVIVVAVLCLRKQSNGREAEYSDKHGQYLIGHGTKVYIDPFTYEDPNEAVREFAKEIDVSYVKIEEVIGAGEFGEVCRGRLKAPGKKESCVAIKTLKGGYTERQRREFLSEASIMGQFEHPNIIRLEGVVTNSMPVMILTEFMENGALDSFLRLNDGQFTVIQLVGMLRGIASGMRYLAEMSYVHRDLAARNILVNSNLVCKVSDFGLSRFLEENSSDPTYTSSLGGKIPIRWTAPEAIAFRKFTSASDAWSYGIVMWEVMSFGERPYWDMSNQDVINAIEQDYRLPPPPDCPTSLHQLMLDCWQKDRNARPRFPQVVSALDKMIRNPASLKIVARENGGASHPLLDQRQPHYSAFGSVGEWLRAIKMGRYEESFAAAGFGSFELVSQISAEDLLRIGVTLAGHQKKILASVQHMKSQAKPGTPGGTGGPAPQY
# [12] = target: T4, Ephrin type-B receptor 4 (Homo sapiens); settings: at 10 µM
# [13] = target: Receptor tyrosine-protein kinase erbB-4 (Homo sapiens) (UniProt Q15303); settings: at 1 µM
# Sequence of Receptor tyrosine-protein kinase erbB-4 (Homo sapiens) (Q15303 whole entry): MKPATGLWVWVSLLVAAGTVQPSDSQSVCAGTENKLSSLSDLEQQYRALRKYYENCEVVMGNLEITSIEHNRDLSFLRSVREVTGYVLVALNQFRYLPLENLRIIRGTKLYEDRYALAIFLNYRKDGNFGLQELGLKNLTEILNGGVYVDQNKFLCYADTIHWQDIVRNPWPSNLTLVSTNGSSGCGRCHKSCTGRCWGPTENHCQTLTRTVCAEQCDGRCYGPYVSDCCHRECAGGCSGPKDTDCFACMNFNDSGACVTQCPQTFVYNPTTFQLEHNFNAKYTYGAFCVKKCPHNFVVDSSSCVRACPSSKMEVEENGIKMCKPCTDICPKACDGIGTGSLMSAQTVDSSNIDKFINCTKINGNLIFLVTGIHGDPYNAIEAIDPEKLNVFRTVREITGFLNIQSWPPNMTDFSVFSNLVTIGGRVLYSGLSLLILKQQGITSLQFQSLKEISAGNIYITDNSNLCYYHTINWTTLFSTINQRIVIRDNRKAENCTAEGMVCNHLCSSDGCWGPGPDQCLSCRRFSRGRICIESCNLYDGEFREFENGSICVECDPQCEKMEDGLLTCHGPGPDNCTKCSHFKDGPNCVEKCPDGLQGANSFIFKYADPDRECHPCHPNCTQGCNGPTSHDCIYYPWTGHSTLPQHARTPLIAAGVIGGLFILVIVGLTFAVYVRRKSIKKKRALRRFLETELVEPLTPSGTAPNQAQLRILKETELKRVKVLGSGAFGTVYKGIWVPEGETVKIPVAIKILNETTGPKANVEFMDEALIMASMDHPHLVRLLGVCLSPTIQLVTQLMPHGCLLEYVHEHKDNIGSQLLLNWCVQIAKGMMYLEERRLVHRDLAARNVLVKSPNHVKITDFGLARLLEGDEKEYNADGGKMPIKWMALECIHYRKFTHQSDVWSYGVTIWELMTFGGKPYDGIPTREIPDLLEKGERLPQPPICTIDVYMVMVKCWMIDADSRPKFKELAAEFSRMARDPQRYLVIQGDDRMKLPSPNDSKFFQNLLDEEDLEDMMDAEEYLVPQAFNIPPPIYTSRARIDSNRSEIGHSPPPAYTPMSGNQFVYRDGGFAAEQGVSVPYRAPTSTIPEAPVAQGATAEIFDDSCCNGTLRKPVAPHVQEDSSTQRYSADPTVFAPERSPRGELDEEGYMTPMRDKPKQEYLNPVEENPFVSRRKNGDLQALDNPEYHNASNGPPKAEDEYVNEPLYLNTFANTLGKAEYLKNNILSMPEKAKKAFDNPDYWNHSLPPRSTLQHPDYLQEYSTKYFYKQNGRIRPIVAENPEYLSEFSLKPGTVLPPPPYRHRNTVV
# [14] = target: Receptor tyrosine-protein kinase erbB-4 (Homo sapiens) (UniProt Q15303); settings: at 10 µM
# [15] = target: Focal adhesion kinase 1 (Homo sapiens) (UniProt Q05397); settings: at 1 µM
# Sequence of Focal adhesion kinase 1 (Homo sapiens) (Q05397 2-1052 limits assumed): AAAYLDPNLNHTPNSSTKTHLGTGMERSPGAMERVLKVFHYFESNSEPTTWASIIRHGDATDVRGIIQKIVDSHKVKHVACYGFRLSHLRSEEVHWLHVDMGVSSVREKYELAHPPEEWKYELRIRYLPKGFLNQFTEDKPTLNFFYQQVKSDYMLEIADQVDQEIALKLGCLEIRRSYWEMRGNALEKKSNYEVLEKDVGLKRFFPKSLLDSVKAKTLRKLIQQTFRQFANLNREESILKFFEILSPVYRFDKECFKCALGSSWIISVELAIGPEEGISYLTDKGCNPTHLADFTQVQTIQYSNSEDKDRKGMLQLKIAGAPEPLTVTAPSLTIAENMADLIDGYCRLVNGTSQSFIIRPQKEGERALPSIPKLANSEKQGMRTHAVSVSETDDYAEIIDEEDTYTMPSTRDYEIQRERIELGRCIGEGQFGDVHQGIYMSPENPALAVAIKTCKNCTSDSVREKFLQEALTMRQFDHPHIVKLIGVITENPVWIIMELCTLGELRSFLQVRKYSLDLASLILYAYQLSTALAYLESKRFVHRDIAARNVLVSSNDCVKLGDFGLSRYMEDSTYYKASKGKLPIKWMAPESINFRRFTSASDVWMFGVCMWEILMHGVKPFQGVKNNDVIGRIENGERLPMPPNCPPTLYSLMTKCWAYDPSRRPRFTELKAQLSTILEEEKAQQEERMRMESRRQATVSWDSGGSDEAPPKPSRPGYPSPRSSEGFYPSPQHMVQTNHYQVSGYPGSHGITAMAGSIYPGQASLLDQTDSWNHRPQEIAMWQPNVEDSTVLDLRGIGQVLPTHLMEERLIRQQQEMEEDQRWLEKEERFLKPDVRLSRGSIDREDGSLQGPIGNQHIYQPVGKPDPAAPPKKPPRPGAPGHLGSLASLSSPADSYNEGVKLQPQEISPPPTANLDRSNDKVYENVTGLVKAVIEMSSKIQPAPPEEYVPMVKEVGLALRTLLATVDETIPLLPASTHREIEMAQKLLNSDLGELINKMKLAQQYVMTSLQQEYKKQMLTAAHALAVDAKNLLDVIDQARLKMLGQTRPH
smiles,measurement,setting,value
O=c1cc(N2CCOCC2)oc2c1ccc1ccccc12,residual activity,[1],94%
same,residual activity,[2],103%
same,residual activity,[3],124%
same,residual activity,[4],93%
same,residual activity,[5],103%
same,residual activity,[6],84%
same,residual activity,[7],100%
same,residual activity,[8],97%
same,residual activity,[9],95%
same,residual activity,[10],89%
same,residual activity,[11],101%
same,residual activity,[12],108%
same,residual activity,[13],106%
same,residual activity,[14],92%
same,residual activity,[15],132%
